Bioassay records as filed in PubChem BioAssay.
Only a selection was taken, and hits are over-represented in it overall.
GIRK2 activator – Activates human GIRK2-containing potassium channels; HEK293 GIRK2/NPY4 cells, thallium flux fluorescence; 34,000 tested, under 10 active; AID 1259324; P48051; activation (% efficacy), % for hits at 37.5 µM;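 active = primary screen hit, no activity in plain HEK293 cells, and in GIRK2-only cells above 5% efficacy rising with concentration; inactive = the rest, including fluorescent compounds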;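 also: efficacy is normalized control-subtracted fluorescence 15 s after thallium addition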
Target sequence (P48051 whole entry, looked up): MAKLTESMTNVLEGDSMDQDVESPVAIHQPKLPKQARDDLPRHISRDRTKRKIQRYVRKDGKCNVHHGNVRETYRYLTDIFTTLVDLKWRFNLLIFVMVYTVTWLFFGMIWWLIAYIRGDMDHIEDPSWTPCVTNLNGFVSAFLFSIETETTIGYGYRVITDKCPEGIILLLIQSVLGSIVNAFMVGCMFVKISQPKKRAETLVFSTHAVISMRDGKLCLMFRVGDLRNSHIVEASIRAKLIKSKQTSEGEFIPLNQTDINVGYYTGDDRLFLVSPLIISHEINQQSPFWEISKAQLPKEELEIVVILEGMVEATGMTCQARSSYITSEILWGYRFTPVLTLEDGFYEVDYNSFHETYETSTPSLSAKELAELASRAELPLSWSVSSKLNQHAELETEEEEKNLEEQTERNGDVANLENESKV
AMPAR-TARP mod – modulates AMPAR-stargazin complexes; HEK293 GluA2+stargazin, membrane potential dye (FDSS), glutamate EC50; hits were called plate by plate, in both directions; calls only at 30 µM; 40,000 compounds, 3.5% hits; AID 1259245;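 active = any of four per-well response measures lying three or more SD from its plate-wide compound average, in either direction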
Starred values were filed as active, the others as inactive; i = inactive; . = no result given; + = active, no number.

SMILES	GIRK2 activator	AMPAR-TARP mod
O=C(CCc1csc(NS(=O)(=O)c2ccccc2)n1)Nc1ccc(OC(F)(F)F)cc1	i	i
Cn1ccnc1N1CCN(CC(=O)Nc2ccc3c(c2)OCO3)CC1	i	.
CC(=O)c1ccc(N2CCN(C(=O)Cc3csc(NC(=O)OCC(C)C)n3)CC2)cc1	i	.
O=C(CSc1ccc(NC(=O)C2CC2)nn1)c1ccc(Cl)cc1	i	i
O=C(c1nc2ccccc2s1)N1CCC(c2nnc(-c3ccc(F)cc3)o2)CC1	i	i
O=[N+]([O-])c1ccccc1S(=O)(=O)NCC1COC2(CCCCC2)O1 (centres undefined)	i	i
CCOCCn1c(=O)c2c(nc3n(-c4ccc(C(=O)OCC)cc4)c(C)cn23)n(C)c1=O	.	i
CCOc1cccc2cc(C(=O)NCc3ccncc3)c(=O)oc12	i	+
CSc1nn(CC(=O)Nc2cccc(Cl)c2)c(N)c1S(=O)(=O)c1ccccc1	.	+
O=S(=O)(Oc1c(Cl)cc(Cl)c2cccnc12)N1CCCCC1	.	+
Cc1cc(NC(=O)c2c(F)cccc2F)n(-c2nc3c(cnn3-c3cccc(Cl)c3)c(=O)[nH]2)n1	i	i
O=c1nc(SCc2cccc(Cl)c2)c2c(n1CC1CCCO1)CCCC2 (centres undefined)	i	+
CCOc1ccccc1C(=O)N1CCN(c2ncnc3c2nnn3-c2ccc(F)cc2)CC1	i	i
O=C(NC1CCCCCC1)c1n[nH]c2ccccc12	.	i
Cc1nc(NCCNC(=O)Nc2cccc(C)c2C)cc(N2CCOCC2)n1	i	.
O=C(CCCS(=O)(=O)c1ccccc1)Nc1nc(-c2ccc(Br)s2)cs1	i	+
O=[N+]([O-])c1cccc(NS(=O)(=O)c2ccc3ccccc3c2)c1	.	+
COc1ccc(-n2nnc(C(=O)Nc3ccc(NC(C)=O)cc3)c2C)cc1	i	i
Cc1cc(S(=O)(=O)NCC(c2ccc3c(c2)OCO3)N2CCN(c3ccccc3)CC2)ccc1F (centres undefined)	.	i
CC(c1ccccc1)n1c(C2CC(=O)N(Cc3ccccc3)C2)nc2ccccc21 (centres undefined)	.	+
CCOC(=O)C1C(=O)CC(C)(O)C(C(=O)OCC)C1c1ccc(C)cc1 (centres undefined)	i	+
CC(C)CS(=O)(=O)NCC1(c2cccs2)CCOCC1	i	i
O=C(COc1ccc2ccccc2c1)NCC(=O)N1CCOC(c2ccccc2)C1 (centres undefined)	i	.
Cc1c(C(=O)Nc2cccc(N3CCCC3=O)c2)cccc1[N+](=O)[O-]	i	+
COc1ccc(CCS(=O)(=O)NCC(O)c2ccc(C(F)(F)F)cc2)cc1 (centres undefined)	i	+
SMILES	GIRK2 activator	AMPAR-TARP mod
COc1ccc(-c2cc(CC(=O)N3CCc4ccccc4C3)no2)cc1OC	i	i
COc1ccccc1C(=O)NCC1CCN(Cc2cccs2)CC1	.	i
CC1(C)CC(=O)C2=C(C1)NC1=C(C(=O)CC(C)(C)C1)C2c1cccs1	i	i
Cn1cccc1C(O)CNC(=O)NCCCc1ccccc1 (centres undefined)	i	i
CC1CN(C(=O)CSc2ccnc3c2c(=O)n(C)c(=O)n3C)CC(C)O1 (centres undefined)	i	+
Cc1ccc(C)c(Cn2c(=O)c3c(nc4oc(-c5ccc(F)cc5)cn43)n(C)c2=O)c1	.	i
CCn1c(=O)c2c(nc(NC3CCCCC3)n2C)n(C)c1=O	i	i
O=C(NCCN1CCCC1)c1ccc2c(=O)n(Cc3ccc(Cl)cc3)c(=S)[nH]c2c1	i	i
COc1ccc(OCC(=O)NCCc2ccc(OC)c(OC)c2)cc1	i	i
COc1ccc(NC(=O)CCc2csc(NS(=O)(=O)c3ccccc3)n2)cc1OC	i	i
CCOC(=O)Cn1c(=O)c2c(nc3n(-c4ccccc4)c(C)c(C)n23)n(C)c1=O	.	i
Cc1cccc(Nc2ccc(N3CCN(C(=O)Cc4cccs4)CC3)nn2)n1	i	+
CC(C)c1ccc(NC(=O)NCCn2nc(-c3cccnc3)ccc2=O)cc1	i	.
CSCCC(C)(O)CNC(=O)/C=C/c1ccco1 (centres undefined)	.	i
Cn1/c(=N\NC(=O)CNS(=O)(=O)c2ccccc2)sc2ccccc21	.	i
O=C(NCC(c1cccs1)N1CCOCC1)C1CCCCC1 (centres undefined)	i	+
Cc1nn(CCNS(=O)(=O)c2ccccc2)c(C)c1Cl	i	i
COc1ccc(F)cc1CN1CCN(c2cc(C)nc3c4c(C)cc(C)nc4nn23)CC1	i	+
O=C(Nc1cc2c3c(c1)CC(=O)N3CCC2)c1cnccn1	i	+
CCOCCN1N=C(c2ccccc2)Cn2c1nc1c2c(=O)n(C)c(=O)n1C	.	i
